Each structure is given as a SMILES string.

The test is described as follows: viability loss with induced miR-34 in A549 – imaging, A549 dox-inducible miR-34, nuclei and caspase counts, primary screen (AID 1347080). Also: test concentration not given here. The conditions noted are these: A549 miR-34 inducible, Hoechst nuclei count, 48 h; measured here: total cells with miR-34 induction; stronger effect = lower value.
`CCCCC/C=C\C/C=C\C/C=C\C/C=C\CCCC(=O)NCc1ccoc1` yielded a cell count of 5700. In turn, `CCCCCCCCCCCCCCCCSP(=O)([O-])OCC[N+](C)(C)C` yielded a cell count of 5080.

On to `CCCCCCCC/C=C\CCCCCCCC(=O)N[C@H](C)CO`, for which the cell count is 5120.

In the case of `CCCCCCC(=O)O[C@H]1CC[C@H]2[C@@H]3C=CC4=CC(=O)CC[C@]4(C)[C@H]3CC[C@]12C`, the cell count came to 5660.

`CCCCC/C=C\C/C=C\C/C=C\C/C=C\CCCC(=O)NCCCl` yielded a cell count of 6340. In turn, `CC(C)[C@]1(O)[C@@H](OC(=O)c2ccc[nH]2)[C@@]2(O)[C@@]3(C)C[C@]4(O)O[C@@]5([C@H](O)[C@@H](C)CC[C@]35O)[C@@]2(O)C41C` gave a cell count of 5510. `c1cc2ccc(N3CCNCC3)cc2cn1` gave a cell count of 5520.

As for `O=C(CCC/C=C\C[C@@H]1[C@@H](/C=C/[C@@H](O)COc2cccc(C(F)(F)F)c2)[C@H](O)C[C@@H]1O)NC(CO)CO`, the cell count was found to be 5260.

Compound `CCN1C[C@@]2(COC)C3[C@@H](OC)[C@H]4[C@H]1C3([C@@H]1C[C@@]3(O)[C@H](OC(=O)c5ccccc5)[C@@H]1[C@]4(OC(C)=O)[C@@H](O)[C@@H]3OC)[C@H](OC)C[C@H]2O` gave a cell count of 5730. Compound `CCCCC/C=C\C/C=C\C/C=C\C/C=C\CCCC(=O)NC[C@H](C)O` returned a cell count of 6010.

`C=C(C)[C@@H]1CCC(C)=C[C@H]1c1c(O)cc(O)cc1CCCCC` returned a cell count of 5030.

With `COc1ccc(/C=C/C(=O)CC(=O)/C=C/c2ccc(OC)c(OC)c2)cc1OC`, the cell count amounted to 5430. The compound `CCCC[C@@H](C)[C@@H](OC(=O)C[C@@H](CC(=O)O)C(=O)O)[C@H](C[C@@H](C)C[C@H](O)CCCC[C@@H](O)C[C@H](O)[C@H](C)N)OC(=O)C[C@H](CC(=O)O)C(=O)O` returned a cell count of 5520.

The values are drawn from PubChem BioAssay.
